Here are results for eight targets from the supplement of paper PMC12819154, “High-throughput peptide-centric local stability assay extends protein–ligand identification to membrane proteins, tissues and bacteria” (Nature Structural & Molecular Biology, 2025).

Sequence of UniProt Q9BQG0 (Q9BQG0 whole entry): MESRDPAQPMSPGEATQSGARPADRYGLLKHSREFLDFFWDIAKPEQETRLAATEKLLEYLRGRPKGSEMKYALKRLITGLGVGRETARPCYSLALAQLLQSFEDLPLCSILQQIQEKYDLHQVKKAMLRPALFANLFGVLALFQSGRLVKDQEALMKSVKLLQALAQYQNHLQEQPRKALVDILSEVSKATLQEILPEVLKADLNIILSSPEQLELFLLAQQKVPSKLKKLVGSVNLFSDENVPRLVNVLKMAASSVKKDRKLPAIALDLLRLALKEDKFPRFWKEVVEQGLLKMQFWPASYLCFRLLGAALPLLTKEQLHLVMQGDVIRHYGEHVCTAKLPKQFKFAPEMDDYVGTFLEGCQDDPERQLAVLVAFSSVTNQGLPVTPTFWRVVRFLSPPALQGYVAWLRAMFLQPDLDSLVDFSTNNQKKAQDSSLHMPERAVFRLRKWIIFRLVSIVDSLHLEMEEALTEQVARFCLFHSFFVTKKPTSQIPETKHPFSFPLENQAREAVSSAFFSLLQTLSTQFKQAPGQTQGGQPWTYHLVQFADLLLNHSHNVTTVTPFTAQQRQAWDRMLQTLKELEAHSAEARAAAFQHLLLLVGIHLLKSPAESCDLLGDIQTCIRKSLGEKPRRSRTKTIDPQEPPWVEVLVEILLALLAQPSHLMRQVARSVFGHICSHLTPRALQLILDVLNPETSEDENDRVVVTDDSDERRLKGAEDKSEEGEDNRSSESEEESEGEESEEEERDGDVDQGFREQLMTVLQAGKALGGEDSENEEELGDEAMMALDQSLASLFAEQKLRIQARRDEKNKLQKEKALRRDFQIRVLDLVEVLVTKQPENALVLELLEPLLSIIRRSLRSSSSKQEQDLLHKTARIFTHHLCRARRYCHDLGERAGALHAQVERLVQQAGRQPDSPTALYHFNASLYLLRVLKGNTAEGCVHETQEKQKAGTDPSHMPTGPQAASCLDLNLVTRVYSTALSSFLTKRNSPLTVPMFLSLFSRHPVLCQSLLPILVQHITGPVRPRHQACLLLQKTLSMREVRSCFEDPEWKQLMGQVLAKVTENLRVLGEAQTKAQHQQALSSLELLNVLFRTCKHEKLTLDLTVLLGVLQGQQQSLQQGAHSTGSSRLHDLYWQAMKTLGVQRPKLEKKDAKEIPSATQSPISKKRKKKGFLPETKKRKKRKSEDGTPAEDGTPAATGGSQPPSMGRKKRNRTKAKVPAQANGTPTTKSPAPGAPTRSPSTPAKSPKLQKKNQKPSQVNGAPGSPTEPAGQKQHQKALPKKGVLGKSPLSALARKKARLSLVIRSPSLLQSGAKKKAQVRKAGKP
Sequence of UniProt Q14680 (Q14680 whole entry, looked up): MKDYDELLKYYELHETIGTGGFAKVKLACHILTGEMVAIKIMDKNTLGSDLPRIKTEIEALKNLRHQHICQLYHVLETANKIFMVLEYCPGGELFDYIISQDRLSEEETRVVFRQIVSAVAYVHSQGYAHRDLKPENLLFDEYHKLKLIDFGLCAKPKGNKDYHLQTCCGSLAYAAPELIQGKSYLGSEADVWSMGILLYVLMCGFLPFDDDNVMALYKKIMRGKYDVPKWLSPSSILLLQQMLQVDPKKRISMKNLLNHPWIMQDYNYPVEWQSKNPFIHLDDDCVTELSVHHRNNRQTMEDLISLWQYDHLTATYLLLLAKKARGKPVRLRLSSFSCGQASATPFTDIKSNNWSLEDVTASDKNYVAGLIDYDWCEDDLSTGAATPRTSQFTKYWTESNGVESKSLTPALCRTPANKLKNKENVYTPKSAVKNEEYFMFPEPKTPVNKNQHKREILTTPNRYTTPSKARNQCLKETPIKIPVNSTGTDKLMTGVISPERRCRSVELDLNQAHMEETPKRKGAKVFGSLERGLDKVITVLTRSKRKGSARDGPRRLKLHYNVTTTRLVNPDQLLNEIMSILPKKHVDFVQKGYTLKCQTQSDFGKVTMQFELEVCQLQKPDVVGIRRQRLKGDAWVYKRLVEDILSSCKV
Sequence of UniProt Q96GX5 (Q96GX5 whole entry): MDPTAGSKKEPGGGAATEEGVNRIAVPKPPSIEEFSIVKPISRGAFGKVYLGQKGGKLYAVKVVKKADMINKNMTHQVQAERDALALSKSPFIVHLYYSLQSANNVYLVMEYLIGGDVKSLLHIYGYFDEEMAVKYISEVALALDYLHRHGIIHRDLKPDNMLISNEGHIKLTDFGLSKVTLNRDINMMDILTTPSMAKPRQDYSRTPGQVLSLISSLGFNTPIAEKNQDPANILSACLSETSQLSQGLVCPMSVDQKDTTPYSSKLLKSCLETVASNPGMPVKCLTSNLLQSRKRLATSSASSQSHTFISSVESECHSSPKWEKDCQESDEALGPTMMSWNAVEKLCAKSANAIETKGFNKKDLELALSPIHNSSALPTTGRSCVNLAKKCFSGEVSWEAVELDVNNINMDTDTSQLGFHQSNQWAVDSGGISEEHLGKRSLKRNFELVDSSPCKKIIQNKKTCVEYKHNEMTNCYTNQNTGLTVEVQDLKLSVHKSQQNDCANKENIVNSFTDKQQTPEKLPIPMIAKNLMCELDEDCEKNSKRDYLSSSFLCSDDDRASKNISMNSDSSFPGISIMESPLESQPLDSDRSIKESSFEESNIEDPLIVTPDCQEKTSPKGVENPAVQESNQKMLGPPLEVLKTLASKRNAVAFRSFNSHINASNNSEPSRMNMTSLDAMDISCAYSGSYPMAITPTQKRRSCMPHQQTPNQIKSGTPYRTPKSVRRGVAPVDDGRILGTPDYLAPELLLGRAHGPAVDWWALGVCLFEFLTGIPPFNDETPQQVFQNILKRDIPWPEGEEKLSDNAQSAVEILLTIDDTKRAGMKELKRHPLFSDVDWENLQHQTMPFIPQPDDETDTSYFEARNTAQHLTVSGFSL
Sequence of UniProt P53667 (P53667 whole entry, looked up): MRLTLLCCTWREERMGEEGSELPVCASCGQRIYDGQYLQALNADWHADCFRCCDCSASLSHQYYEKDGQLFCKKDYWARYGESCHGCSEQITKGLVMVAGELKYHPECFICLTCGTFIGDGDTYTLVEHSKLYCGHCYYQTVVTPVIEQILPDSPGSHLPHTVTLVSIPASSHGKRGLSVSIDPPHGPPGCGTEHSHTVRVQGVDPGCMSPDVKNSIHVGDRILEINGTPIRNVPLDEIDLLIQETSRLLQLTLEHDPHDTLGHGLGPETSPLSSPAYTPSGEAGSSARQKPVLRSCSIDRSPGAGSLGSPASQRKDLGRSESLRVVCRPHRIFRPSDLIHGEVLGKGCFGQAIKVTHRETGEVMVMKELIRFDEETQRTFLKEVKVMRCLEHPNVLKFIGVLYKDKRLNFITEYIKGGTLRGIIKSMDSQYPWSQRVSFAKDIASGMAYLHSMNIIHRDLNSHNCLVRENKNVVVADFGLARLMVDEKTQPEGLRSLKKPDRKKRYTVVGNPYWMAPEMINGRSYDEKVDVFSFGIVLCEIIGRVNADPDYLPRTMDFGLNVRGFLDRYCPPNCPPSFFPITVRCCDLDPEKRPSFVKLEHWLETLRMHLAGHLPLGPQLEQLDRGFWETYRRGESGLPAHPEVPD
Sequence of UniProt Q9Y3A2 (Q9Y3A2 whole entry): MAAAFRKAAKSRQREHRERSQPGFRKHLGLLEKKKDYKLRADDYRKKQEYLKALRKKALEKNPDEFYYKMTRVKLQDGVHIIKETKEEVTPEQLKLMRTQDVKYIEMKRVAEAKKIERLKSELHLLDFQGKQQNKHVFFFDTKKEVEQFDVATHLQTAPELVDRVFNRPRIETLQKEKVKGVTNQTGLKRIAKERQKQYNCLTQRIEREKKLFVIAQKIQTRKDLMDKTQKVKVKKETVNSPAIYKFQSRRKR
Sequence of UniProt Q9BVS4 (Q9BVS4 whole entry, looked up): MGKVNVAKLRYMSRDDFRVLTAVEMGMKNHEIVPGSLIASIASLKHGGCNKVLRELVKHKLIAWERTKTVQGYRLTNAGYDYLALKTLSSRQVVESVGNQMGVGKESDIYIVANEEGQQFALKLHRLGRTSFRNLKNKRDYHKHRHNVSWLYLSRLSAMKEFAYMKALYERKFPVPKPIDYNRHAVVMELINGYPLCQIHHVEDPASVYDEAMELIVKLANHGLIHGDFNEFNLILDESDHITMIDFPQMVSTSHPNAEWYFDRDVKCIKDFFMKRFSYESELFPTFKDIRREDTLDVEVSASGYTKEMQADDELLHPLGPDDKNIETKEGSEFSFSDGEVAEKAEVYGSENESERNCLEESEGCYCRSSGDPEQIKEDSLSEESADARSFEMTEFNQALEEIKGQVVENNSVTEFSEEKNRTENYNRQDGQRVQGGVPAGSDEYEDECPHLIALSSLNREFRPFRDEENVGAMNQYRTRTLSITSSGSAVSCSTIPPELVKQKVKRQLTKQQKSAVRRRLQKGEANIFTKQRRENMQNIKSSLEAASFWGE
Sequence of UniProt Q06830 (Q06830 whole entry): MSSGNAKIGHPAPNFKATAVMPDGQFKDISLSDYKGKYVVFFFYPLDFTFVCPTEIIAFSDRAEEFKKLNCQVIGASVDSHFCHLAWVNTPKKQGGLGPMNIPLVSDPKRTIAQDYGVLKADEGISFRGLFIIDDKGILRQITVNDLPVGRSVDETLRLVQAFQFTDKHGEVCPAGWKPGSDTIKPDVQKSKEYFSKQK

Compound in the experiment: CN[C@@H]1C[C@H]2O[C@@](C)([C@@H]1OC)n1c3ccccc3c3c4c(c5c6ccccc6n2c5c31)C(=O)NC4 [staurosporine]
Kind of experiment: log2 fold change of tryptic peptide abundance, ligand vs vehicle (limited proteolysis) (log2 ratio); higher = more trypsin-susceptible (destabilized). Conditions: ligand concentration: 20 uM; sample: K562 cleared lysate; digestion: 4 min, 22 C (HT-PELSA RT4min, Orbitrap Astral).
Turning to “MASTL (peptide sequence: IAVPKPPSIEEFSIVKPISR, peptide start residue: 24) (UniProt Q96GX5)”, the log2 fold change was -1.05.
In the case of “MYBBP1A (peptide sequence: VLKGNTAEGCVHETQEK, peptide start residue: 933) (UniProt Q9BQG0)”, the log2 fold change is 2.16.
The value for “DDX41 (peptide sequence: TDEVPAGGSR, peptide start residue: 13) (UniProt Q9UJV9)” was 0.553.
Consider “UTP11 (peptide sequence: SELHLLDFQGK, peptide start residue: 121) (UniProt Q9Y3A2)”, for which the log2 fold change is -1.12.
Take “MELK (peptide sequence: DLKPENLLFDEYHK, peptide start residue: 132) (UniProt Q14680)”: the log2 fold change was -1.98.
Turning to “UniProt Q9BVS4 (peptide sequence: VLTAVEMGMK, peptide start residue: 19)”, the log2 fold change is -1.57.
The figure for “LIMK1 (peptide sequence: VNADPDYLPR, peptide start residue: 546) (UniProt P53667)” is -1.05.
The figure for “PRDX1 (peptide sequence: KQGGLGPMNIPLVSDPKR, peptide start residue: 93) (UniProt Q06830)” is 0.253.
